Test results: PubChem BioAssay AID588492 (Sanford-Burnham Center for Chemical Genomics, 2011)
About 2,300 (0.64%) of roughly 360,000 compounds were called active.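 Rule for the calls: active = compounds giving at least 50% protection of heart cells from peroxide-induced death in the single-dose screen, raw or plate-pattern-corrected value; inactive = the rest.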 The entries come from a sample that favours actives as a whole.

Assay: H9c2 cardiomyocyte survival under peroxide injury – uHTS, H9c2 cells, ATPLite luminescence, primary screen (AID 588492);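 note: 0% = DMSO wells with peroxide and 100% = DMSO wells without peroxide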
Conditions: H9c2 cardiomyocytes, 2 h, at 20 µM, stronger effect = higher value

With O=C(CN1C(=O)c2cccnc2Oc2ccc(Cl)cc21)Nc1ccc(F)cc1 as the compound, how does the protection from H2O2 cell death read?
Its protection from H2O2 cell death is 21.7% (inactive).

Which protection from H2O2 cell death does the source give for N=c1ccn(CC(=O)NC(N)=O)c2ccccc12 here?
Its protection from H2O2 cell death is 4.5% (inactive).

With COc1ccc(CCn2c(=N)c(C(=O)NCC3CCCO3)cc3c(=O)n4cccc(C)c4nc32)cc1OC (centres undefined) as the compound, how does the protection from H2O2 cell death read?
Its protection from H2O2 cell death is 59.6% (active).

Which protection from H2O2 cell death does the source give for N#Cc1ccc(OCC(=O)Nc2nc(-c3ccccn3)cs2)cc1 here?
Its protection from H2O2 cell death is 69.2% (active).

Which protection from H2O2 cell death does the source give for Cc1ccc(NC(=O)C(C)OC(=O)Cc2c[nH]c3ccccc23)cc1S(=O)(=O)N1CCOCC1 (centres undefined) here?
The protection from H2O2 cell death was -2.5% (inactive).

For COc1ccc(-c2ccc(C(=O)NC(C)C)c3occc23)c(C)c1, which protection from H2O2 cell death is on record?
The protection from H2O2 cell death was 5.9% (inactive).

For CCC(CC)C(=O)Nc1c2c(nn1-c1ccc(C)cc1)CS(=O)(=O)C2, which protection from H2O2 cell death is on record?
The protection from H2O2 cell death was -4.5% (inactive).

Which protection from H2O2 cell death does the source give for NC(=O)CSC1=Nc2ccccc2C2=NC(CCC(=O)NCc3ccc(F)cc3)C(=O)N12 (centres undefined) here?
Its protection from H2O2 cell death is 2.5% (inactive).

Which protection from H2O2 cell death does the source give for O=C(CN1CCN(S(=O)(=O)c2cc(Cl)ccc2Cl)CC1)c1ccc(O)c(O)c1 here?
Its protection from H2O2 cell death is 55.1% (active).

For CC1CCN(S(=O)(=O)c2nnc(NC(=O)COc3ccccc3F)s2)CC1, which protection from H2O2 cell death is on record?
Its protection from H2O2 cell death is -6.3% (inactive).

For CCOC(=O)CSc1nc(N2CCOCC2)c2c(c1C#N)CC(C(C)C)OC2 (centres undefined), which protection from H2O2 cell death is on record?
Its protection from H2O2 cell death is -4% (inactive).

For CC1CCCCC1NC(=O)COc1ccc(C#N)cc1 (centres undefined), which protection from H2O2 cell death is on record?
The protection from H2O2 cell death was 7% (inactive).

For O=C(NCC(=O)N(Cc1cccs1)C(C(=O)NC1CCCCC1)c1ccco1)c1cccs1 (centres undefined), which protection from H2O2 cell death is on record?
Its protection from H2O2 cell death is 68.2% (active).

For Cc1cc(C(=O)N/N=C/c2cc([N+](=O)[O-])cc(C)c2O)n[nH]1, which protection from H2O2 cell death is on record?
Its protection from H2O2 cell death is 58.2% (active).

Which protection from H2O2 cell death does the source give for COc1cccc(-c2cc(NC(C)=O)c3ncc(-c4cccc(C(C)=O)c4)n3c2)c1 here?
The protection from H2O2 cell death was 24.1% (inactive).

For COc1cccc(N2CC(C(=O)NCc3n[nH]c(=O)c4ccccc34)CC2=O)c1 (centres undefined), which protection from H2O2 cell death is on record?
Its protection from H2O2 cell death is 50.2% (active).

Which protection from H2O2 cell death does the source give for Cc1ccc(S(=O)(=O)NCC2CCC(C(=O)N3CCOCC3)CC2)cc1 (centres undefined) here?
The protection from H2O2 cell death was 3.4% (inactive).

With S=c1ccc2ccccc2[nH]1 as the compound, how does the protection from H2O2 cell death read?
The protection from H2O2 cell death was 4.8% (inactive).

With CC1(C(=O)NCC2CCOCC2)Cc2c(-c3cccc(C(N)=O)c3)ccnc2O1 (centres undefined) as the compound, how does the protection from H2O2 cell death read?
Its protection from H2O2 cell death is 9.5% (inactive).

For O=C(Nc1nnc([C@H]2C[C@H](O)[C@@H](CO)O2)s1)c1cccc(Cl)c1, which protection from H2O2 cell death is on record?
The protection from H2O2 cell death was 3% (inactive).

Which protection from H2O2 cell death does the source give for CCN(CC(=O)Nc1ccc2c(c1)OCO2)S(=O)(=O)c1ccccc1 here?
The protection from H2O2 cell death was -7.6% (inactive).

With CC(=O)c1cccc(-c2cnc3c(NC=O)cc(-c4ccc(N5CCN(C)CC5)cc4)cn23)c1 as the compound, how does the protection from H2O2 cell death read?
Its protection from H2O2 cell death is 0.9% (inactive).

Which protection from H2O2 cell death does the source give for CCc1cccc(CC)c1N1C(=O)CC(Sc2ccccc2N)C1=O (centres undefined) here?
Its protection from H2O2 cell death is -0.9% (inactive).

With CCCc1nc2ccccc2c(C(=O)OCc2nnc(-c3cc(OC)c(OC)c(OC)c3)o2)c1CC as the compound, how does the protection from H2O2 cell death read?
The protection from H2O2 cell death was 64.8% (active).

For CC(C)c1nnc(NC(=O)CCC(=O)N2CCN(c3cccc(Cl)c3)CC2)s1, which protection from H2O2 cell death is on record?
Its protection from H2O2 cell death is -2.1% (inactive).

Which protection from H2O2 cell death does the source give for CCOC(=O)c1sc(NC(=O)C2CSC3(C)CCC(=O)N23)nc1C (centres undefined) here?
Its protection from H2O2 cell death is 4% (inactive).

For Cc1cc(NC(=O)C(C)N2C(=O)c3ccccc3S2(=O)=O)no1 (centres undefined), which protection from H2O2 cell death is on record?
The protection from H2O2 cell death was 6.5% (inactive).

With COc1cccc2sc(NNC(=O)c3nc4ccccc4s3)nc12 as the compound, how does the protection from H2O2 cell death read?
Its protection from H2O2 cell death is 53.7% (active).

For CC(C)(C)OC(=O)C[C@H]1C/C=C\C[C@@H](CC(=O)N[C@H](CO)Cc2ccccc2)C(=O)NC[C@@H](c2ccccc2)OC1=O, which protection from H2O2 cell death is on record?
The protection from H2O2 cell death was 10.5% (inactive).

For CCOc1cc(N2CCOCC2)c(OCC)cc1NC(=O)C1=NN(c2cccc(C)c2)C(=O)CC1, which protection from H2O2 cell death is on record?
The protection from H2O2 cell death was 15.6% (inactive).

With CCOC(=O)Nc1ccc(S(=O)(=O)N(C)C(C)C)cc1 as the compound, how does the protection from H2O2 cell death read?
Its protection from H2O2 cell death is 3.1% (inactive).

With CCNC(=O)C1(C)CCCN1C(=O)c1ccc(N(C)C)cc1 (centres undefined) as the compound, how does the protection from H2O2 cell death read?
The protection from H2O2 cell death was 0.7% (inactive).

Which protection from H2O2 cell death does the source give for O=C(c1ccc(O)cc1)c1ccc(C(=O)O)c(C(=O)O)c1 here?
Its protection from H2O2 cell death is 5.7% (inactive).

For O=C(N/N=C/c1cc(Cl)cc([N+](=O)[O-])c1O)C(O)(c1ccccc1)c1ccccc1, which protection from H2O2 cell death is on record?
Its protection from H2O2 cell death is 56.6% (active).

Which protection from H2O2 cell death does the source give for Cc1cccc(NC(=S)NCCc2ccc(Cl)cc2)c1C here?
The protection from H2O2 cell death was -6.5% (inactive).

Which protection from H2O2 cell death does the source give for Nc1c(N(CCO)C(=O)C2CCCCC2)c(=O)[nH]c(=O)n1Cc1ccccc1 here?
The protection from H2O2 cell death was -1.8% (inactive).

Which protection from H2O2 cell death does the source give for COc1ccc(CSc2nnnn2-c2ccc(O)cc2)cc1F here?
The protection from H2O2 cell death was -8.7% (inactive).

Which protection from H2O2 cell death does the source give for CS(=O)(=O)N1CCc2nc(-c3ccccc3)sc2C1 here?
Its protection from H2O2 cell death is -1.4% (inactive).

Which protection from H2O2 cell death does the source give for COc1ccc(Cl)cc1NC(=O)CCS(=O)(=O)c1cc2c(cc1C)NC(=O)CO2 here?
The protection from H2O2 cell death was 54.6% (active).

For COc1ccccc1OCC(=O)Nc1ccccc1C(=O)NC1CC1, which protection from H2O2 cell death is on record?
Its protection from H2O2 cell death is 4.6% (inactive).

For OCC1(Cc2ccccc2C(F)(F)F)CCN(Cc2cccc3cnccc23)CC1, which protection from H2O2 cell death is on record?
The protection from H2O2 cell death was -2.8% (inactive).

For Cc1ccc([N+](=O)[O-])c(OCCCNCC(C)O)c1 (centres undefined), which protection from H2O2 cell death is on record?
The protection from H2O2 cell death was 0.6% (inactive).

Which protection from H2O2 cell death does the source give for O=C(CSCc1ccccc1Cl)NNC(=O)c1ccccc1 here?
The protection from H2O2 cell death was 1.3% (inactive).

For Cc1ccc(S(=O)(=O)N2CCC(C(=O)N[C@@H](C)C(=O)NCCc3ccccc3)CC2)cc1, which protection from H2O2 cell death is on record?
Its protection from H2O2 cell death is 2% (inactive).

With Cc1nc(S(=O)(=O)c2ccc(Br)cc2)nc2c1CCC2 as the compound, how does the protection from H2O2 cell death read?
The protection from H2O2 cell death was -2.2% (inactive).

With CCn1c2ccc(F)cc2c2nnc(SCCN3CCOCC3)nc21 as the compound, how does the protection from H2O2 cell death read?
The protection from H2O2 cell death was 3.7% (inactive).

Which protection from H2O2 cell death does the source give for O=C(N/N=C/c1ccccc1O)/C(=C/c1ccccc1)CCO here?
The protection from H2O2 cell death was 35.8% (inactive).

With COc1ccc(S(=O)(=O)N2CCN(c3cnccn3)CC2)cc1 as the compound, how does the protection from H2O2 cell death read?
Its protection from H2O2 cell death is -1.4% (inactive).

For Cc1cccc(N(C(=O)c2csnn2)C(C(=O)NCc2ccccc2)c2ccncc2)c1 (centres undefined), which protection from H2O2 cell death is on record?
The protection from H2O2 cell death was 2.2% (inactive).

For COc1cccc(-c2ccc(SCC(=O)N3CCN(c4ccccc4)CC3)nn2)c1, which protection from H2O2 cell death is on record?
Its protection from H2O2 cell death is 53.9% (active).

For Cc1ccc(C(=O)OCC(=O)NC2CCCCCCC2)cc1C, which protection from H2O2 cell death is on record?
The protection from H2O2 cell death was -0.9% (inactive).

For COC(=O)C1=C(C)NC(=O)/C1=C/c1ccc(CNS(=O)(=O)c2ccc(C)cc2)o1, which protection from H2O2 cell death is on record?
The protection from H2O2 cell death was 2.9% (inactive).

Which protection from H2O2 cell death does the source give for c1ccc(CCc2ccccn2)cc1 here?
The protection from H2O2 cell death was -1.9% (inactive).

With CC(=O)Nc1cccc(-c2cc(NC(C)=O)c3ncc(-c4ccccc4)n3c2)c1 as the compound, how does the protection from H2O2 cell death read?
Its protection from H2O2 cell death is 57.6% (active).

Which protection from H2O2 cell death does the source give for COc1ccc(-c2cc(NC=O)c3ncc(-c4cc(OC)c(OC)c(OC)c4)n3c2)c(OC)c1 here?
The protection from H2O2 cell death was 17.5% (inactive).

For Cc1cc(C)c(CN2CCN(C(=O)Cn3ccc(NC(=O)OCc4ccccc4)nc3=O)CC2)c(C)c1, which protection from H2O2 cell death is on record?
Its protection from H2O2 cell death is -25% (inactive).

For Cn1c(C(=O)NCCN2CCc3ccccc3C2)cc2c(=O)[nH]c3ccccc3c21, which protection from H2O2 cell death is on record?
Its protection from H2O2 cell death is 19.2% (inactive).

For Cc1ccc(S(=O)(=O)N(C)C)cc1NC(=O)CN1c2cccc3cccc(c23)S1(=O)=O, which protection from H2O2 cell death is on record?
Its protection from H2O2 cell death is 3.5% (inactive).

For CCOc1ccc2[nH]c(=O)c(CN(CCCO)S(=O)(=O)c3ccc(F)cc3)cc2c1, which protection from H2O2 cell death is on record?
The protection from H2O2 cell death was 18.6% (inactive).
